# Measured values: PubChem BioAssay
# Activity calls are given as the source filed them.
# Columns and labels:
# [1] = binders of probe aFSTL3 on microarray, primary screen, stem cell growth factor project, biochemical, small-molecule microarray, fluorescence 635/667 (AID 1064); details: higher = more signal;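 also: measures binding of the biotinylated anti-FSTL3 antibody to printed compounds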
# [2] = binders from COS7 lysate, DM2A8 probe, primary screen, torsin A project, cell lysate, small-molecule microarray, fluorescence 635/667 (AID 1065); details: higher = more signal, COS7 lysate expressing mutant human TOR1A
# [3] = binders of probe aFGF2 on microarray, primary screen, stem cell growth factor project, biochemical, small-molecule microarray, fluorescence 635/667 (AID 1067); details: higher = more signal;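 also: measures binding of biotinylated aFGF2 protein to printed compounds on slides; z-score merges feature fluorescence and signal-to-noise across triplicate slides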
# [4] = binders of probe aFGF10 on microarray, primary screen, stem cell growth factor project, biochemical, small-molecule microarray, fluorescence 635/667 (AID 1071); details: higher = more signal;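 also: score merges 667 nm spot intensity and signal to noise from triplicate slides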
# [5] = molecular target: Neurogenic locus notch homolog protein 2 (Homo sapiens) (UniProt Q04721); assay: Notch2 binders on small-molecule microarrays, primary screen, biochemical, small-molecule microarray, 635 nm fluorescence, stem cell growth factors (AID 1073); details: Notch2 binding, higher = more signal
# Sequence of Neurogenic locus notch homolog protein 2 (Homo sapiens) (Q04721 whole entry, looked up, canonical isoform): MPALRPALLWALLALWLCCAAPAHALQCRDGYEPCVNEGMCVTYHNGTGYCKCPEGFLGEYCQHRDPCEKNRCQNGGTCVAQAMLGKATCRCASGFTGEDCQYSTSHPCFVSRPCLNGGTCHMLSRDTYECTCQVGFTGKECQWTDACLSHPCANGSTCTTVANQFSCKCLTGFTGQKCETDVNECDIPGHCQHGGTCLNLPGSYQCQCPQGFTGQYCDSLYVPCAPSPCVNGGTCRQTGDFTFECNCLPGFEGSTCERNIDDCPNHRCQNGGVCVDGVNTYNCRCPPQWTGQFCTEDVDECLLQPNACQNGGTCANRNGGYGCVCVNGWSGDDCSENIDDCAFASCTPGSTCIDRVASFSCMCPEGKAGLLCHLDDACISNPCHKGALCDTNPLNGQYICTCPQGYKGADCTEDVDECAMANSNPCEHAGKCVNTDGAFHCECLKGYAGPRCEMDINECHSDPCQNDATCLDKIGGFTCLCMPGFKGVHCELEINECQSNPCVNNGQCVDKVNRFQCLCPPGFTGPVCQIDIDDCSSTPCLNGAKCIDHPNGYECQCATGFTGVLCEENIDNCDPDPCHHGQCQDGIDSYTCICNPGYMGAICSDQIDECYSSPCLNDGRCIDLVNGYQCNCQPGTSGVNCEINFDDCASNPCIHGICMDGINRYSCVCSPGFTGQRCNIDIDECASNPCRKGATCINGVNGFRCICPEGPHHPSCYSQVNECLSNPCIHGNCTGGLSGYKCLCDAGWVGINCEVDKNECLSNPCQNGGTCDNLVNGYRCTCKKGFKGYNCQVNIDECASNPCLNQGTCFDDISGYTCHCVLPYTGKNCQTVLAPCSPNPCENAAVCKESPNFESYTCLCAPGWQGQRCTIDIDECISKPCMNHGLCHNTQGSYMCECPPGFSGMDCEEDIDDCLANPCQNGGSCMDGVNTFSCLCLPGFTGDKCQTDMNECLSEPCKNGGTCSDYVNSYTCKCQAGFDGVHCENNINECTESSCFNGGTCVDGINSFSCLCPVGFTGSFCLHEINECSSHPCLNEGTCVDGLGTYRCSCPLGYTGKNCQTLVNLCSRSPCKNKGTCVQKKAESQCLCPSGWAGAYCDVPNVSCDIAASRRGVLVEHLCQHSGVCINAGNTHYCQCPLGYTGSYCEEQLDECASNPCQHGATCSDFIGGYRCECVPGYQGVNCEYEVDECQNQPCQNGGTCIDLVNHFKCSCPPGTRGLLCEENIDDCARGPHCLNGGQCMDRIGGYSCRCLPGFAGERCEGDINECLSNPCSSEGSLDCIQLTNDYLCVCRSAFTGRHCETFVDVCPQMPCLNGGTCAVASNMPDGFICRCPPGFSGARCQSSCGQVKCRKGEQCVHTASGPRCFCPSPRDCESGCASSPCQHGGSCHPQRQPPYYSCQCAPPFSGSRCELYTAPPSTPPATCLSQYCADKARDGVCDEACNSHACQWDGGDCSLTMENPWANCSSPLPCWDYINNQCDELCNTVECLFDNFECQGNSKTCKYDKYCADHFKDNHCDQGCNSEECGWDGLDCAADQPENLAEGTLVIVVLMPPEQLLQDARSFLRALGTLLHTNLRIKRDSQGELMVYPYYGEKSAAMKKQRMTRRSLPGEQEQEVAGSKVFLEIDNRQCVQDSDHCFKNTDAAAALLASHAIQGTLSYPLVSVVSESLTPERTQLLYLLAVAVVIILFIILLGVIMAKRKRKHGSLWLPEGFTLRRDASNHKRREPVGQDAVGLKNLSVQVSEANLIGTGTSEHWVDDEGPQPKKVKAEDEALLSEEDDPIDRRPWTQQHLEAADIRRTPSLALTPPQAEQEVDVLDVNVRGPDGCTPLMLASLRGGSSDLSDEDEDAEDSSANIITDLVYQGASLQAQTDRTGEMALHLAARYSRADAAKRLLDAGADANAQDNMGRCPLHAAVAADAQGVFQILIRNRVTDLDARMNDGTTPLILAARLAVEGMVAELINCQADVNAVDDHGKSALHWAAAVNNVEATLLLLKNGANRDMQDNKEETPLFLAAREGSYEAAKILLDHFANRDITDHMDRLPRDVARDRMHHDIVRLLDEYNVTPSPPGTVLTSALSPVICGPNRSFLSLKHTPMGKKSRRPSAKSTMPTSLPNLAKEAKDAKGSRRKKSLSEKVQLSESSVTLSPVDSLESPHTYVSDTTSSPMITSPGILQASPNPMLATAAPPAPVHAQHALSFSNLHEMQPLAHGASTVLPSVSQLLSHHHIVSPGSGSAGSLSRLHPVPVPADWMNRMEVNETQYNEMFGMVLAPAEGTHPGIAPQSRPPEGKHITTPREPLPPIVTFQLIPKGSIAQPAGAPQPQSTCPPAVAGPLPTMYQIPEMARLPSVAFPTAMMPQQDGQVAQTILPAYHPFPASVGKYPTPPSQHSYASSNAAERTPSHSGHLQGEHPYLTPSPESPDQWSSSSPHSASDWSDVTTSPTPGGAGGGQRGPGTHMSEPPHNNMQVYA
# [6] = molecular target: Pro-neuregulin-1, membrane-bound isoform (Homo sapiens) (UniProt Q02297); assay: NRG1 binders on small-molecule microarrays, primary screen, psychiatric disease protein project, biochemical, small-molecule microarray, fluorescence 635/667 (AID 1075); details: NRG1 binding, 635 nm fluorescence, higher = more signal;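 also: score combines 667 nm spot fluorescence with signal to noise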
# [7] = test system: Neuregulin-1 EGF-like domain; assay: binders of neuregulin-1 EGF-like domain, primary screen, biochemical, small-molecule microarray, 635 nm fluorescence (AID 1081); details: small-molecule microarray binding, higher = more signal;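 also: binding of the protein to compounds printed on small-molecule microarray slides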
# [8] = FRG1 promoter luciferase signal modulators, primary screen, FRG1 inhibition for FSHD, cell-based, C2C12 myotubes, firefly/Renilla luciferase, luminescence (AID 1084); details: higher = more signal, called active from +8 up or from −8 down
# [9] = binders of probe aFST on microarray, primary screen, stem cell growth factor project, biochemical, small-molecule microarray, fluorescence 635/667 (AID 1086); details: higher = more signal;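 also: score merges 667 nm fluorescence with signal-to-noise of each printed compound spot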
# [10] = binders of probe aHhip on microarray, primary screen, stem cell growth factor project, biochemical, small-molecule microarray, fluorescence 635/667 (AID 1087); details: higher = more signal;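 also: score merges spot fluorescence at 667nm with spot signal to noise ratio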
# [11] = test system: PRMT1 (protein arginine N-methyltransferase 1); assay: PRMT1 binders on small-molecule microarrays, primary screen, biochemical, small-molecule microarray, 635 nm fluorescence (AID 1088); details: small-molecule microarray binding, higher = more signal;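 also: binding of Prmt1 protein to compounds spotted on small-molecule microarray slides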
# [12] = yeast growth modulation, basal conditions, primary screen, YJM789 clinical isolate, OD600, 24 h (AID 1089);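 also: growth of clinical yeast isolate S. cerevisiae YJM 789 seeded 1000 cells per well; test concentration not given here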; details: S. cerevisiae YJM789 growth, higher = more signal, called active from +8 up or from −8 down
# [13] = fission yeast growth modulation, primary screen, strain 972, OD600, 24 h, no modulator (AID 1090);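 also: basal condition with compound alone and no growth modifier present; test concentration not given here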; details: S. pombe 972 growth, higher = more signal, called active from +8 up or from −8 down
# [14] = S. cerevisiae growth modulation with rapamycin, primary screen, strain BY4716, OD600, 96 h (AID 1091); details: higher = more signal, called active from +8 up or from −8 down; also: test concentration not given here
# [15] = molecular target: Torsin-1A-interacting protein 2 (Homo sapiens) (UniProt Q8NFQ8); assay: LULL1 binders on small-molecule microarray, primary screen, cell lysate, human LULL1 lysate, 635/667 nm fluorescence (AID 1092); details: hLULL1 lysate binding, 635 nm fluorescence, higher = more signal;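 also: probe is lysate of COS7 cells overexpressing human LULL1; score merges per-feature 667 nm fluorescence with signal-to-noise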
# [16] = E. coli growth modulation, two-sided OD650, primary screen, E. coli filamentation project, strain DRC41, 24 h (AID 1093); details: OD650, 24 h, higher = more signal, called active from +8 up or from −8 down;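 also: MC1000 strain lacking acrAB efflux and sulA so SOS filamentation is blocked; test concentration not given here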
# [17] = small-molecule microarray binders of probe aLefty2, primary screen, biochemical, biotinylated probe, 635/667 nm fluorescence (AID 1094); details: higher = more signal;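 also: score merges spot fluorescence near 667 nm with spot signal-to-noise ratio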
# [18] = test system: Noggin (protein binding on small-molecule microarray); assay: Noggin binders on small-molecule microarray, primary screen, biochemical, 635/667 nm fluorescence (AID 1095); details: 635 nm fluorescence, higher = more signal;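 also: score merges 667 nm feature fluorescence with signal to noise over triplicate slides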
# [19] = molecular target: Neurogenic locus notch homolog protein 3 (Homo sapiens) (UniProt Q9UM47); assay: NOTCH3 binders on small-molecule microarray, primary screen, biochemical, 635/667 nm fluorescence (AID 1096); details: NOTCH3 binding, 635 nm fluorescence, higher = more signal
# Sequence of Neurogenic locus notch homolog protein 3 (Homo sapiens) (Q9UM47 whole entry, looked up): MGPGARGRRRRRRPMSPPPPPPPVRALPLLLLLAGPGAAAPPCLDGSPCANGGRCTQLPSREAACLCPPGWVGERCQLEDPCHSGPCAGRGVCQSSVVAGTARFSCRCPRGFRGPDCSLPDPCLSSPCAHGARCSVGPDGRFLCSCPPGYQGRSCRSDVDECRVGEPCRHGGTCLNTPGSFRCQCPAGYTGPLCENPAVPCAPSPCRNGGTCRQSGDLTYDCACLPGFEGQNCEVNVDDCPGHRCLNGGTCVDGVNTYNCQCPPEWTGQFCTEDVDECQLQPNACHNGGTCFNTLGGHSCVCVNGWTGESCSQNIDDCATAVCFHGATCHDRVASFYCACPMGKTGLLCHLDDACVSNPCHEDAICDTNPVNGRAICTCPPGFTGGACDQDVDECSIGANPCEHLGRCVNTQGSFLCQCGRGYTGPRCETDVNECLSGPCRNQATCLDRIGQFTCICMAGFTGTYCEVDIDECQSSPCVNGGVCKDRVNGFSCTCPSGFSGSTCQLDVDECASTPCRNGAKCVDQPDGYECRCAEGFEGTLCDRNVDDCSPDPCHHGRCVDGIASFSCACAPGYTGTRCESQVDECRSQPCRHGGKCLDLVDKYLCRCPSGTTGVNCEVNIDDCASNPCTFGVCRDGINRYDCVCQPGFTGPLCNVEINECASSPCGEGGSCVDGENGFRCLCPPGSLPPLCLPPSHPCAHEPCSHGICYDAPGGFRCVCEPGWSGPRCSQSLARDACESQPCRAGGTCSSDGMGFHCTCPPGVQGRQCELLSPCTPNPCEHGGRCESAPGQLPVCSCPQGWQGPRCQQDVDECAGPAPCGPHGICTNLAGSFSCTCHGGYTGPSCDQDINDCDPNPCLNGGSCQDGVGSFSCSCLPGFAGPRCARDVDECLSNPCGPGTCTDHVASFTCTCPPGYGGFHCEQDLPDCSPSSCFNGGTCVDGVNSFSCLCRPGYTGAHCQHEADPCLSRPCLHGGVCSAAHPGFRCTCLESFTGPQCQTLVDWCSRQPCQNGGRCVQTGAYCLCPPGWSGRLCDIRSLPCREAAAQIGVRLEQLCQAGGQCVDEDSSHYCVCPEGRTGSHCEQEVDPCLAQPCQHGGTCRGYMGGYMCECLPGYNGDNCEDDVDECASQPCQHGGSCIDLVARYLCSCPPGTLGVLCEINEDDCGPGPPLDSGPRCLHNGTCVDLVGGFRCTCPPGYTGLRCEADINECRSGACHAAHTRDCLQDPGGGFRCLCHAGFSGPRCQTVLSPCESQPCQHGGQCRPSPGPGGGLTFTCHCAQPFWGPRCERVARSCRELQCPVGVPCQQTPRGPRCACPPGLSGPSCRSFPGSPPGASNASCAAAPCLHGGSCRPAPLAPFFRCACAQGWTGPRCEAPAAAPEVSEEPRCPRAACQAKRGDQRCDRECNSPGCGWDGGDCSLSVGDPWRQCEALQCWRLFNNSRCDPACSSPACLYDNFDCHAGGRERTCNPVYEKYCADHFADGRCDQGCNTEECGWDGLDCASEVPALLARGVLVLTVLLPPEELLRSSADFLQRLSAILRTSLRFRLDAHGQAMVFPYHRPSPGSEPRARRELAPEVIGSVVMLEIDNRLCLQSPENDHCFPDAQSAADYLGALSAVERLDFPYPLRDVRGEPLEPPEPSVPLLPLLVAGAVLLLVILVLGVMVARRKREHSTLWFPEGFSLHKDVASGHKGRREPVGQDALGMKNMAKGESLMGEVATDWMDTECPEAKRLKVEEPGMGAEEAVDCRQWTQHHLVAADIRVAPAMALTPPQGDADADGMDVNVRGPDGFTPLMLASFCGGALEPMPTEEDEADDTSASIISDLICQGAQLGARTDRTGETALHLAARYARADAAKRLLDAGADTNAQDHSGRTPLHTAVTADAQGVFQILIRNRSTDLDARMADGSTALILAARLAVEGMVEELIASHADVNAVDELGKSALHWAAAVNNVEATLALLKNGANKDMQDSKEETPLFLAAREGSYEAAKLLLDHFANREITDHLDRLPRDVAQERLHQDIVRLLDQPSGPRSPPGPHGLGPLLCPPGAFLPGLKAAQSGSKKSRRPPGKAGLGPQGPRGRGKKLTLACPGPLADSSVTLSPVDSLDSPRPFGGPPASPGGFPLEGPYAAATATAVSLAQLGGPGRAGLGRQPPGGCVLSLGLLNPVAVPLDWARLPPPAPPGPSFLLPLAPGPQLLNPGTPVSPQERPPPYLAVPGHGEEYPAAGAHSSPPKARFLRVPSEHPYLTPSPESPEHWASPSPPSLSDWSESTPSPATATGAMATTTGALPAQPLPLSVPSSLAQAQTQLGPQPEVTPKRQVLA
# [20] = small-molecule microarray binders of probe aEGFR, primary screen, biochemical, biotinylated probe, 635/667 nm fluorescence (AID 1097); details: higher = more signal;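 also: probe is a biotinylated anti-EGFR antibody binding compounds printed on slides; score combines fluorescence near 667 nm and signal to noise of each spot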
Compound,composite z-score [1],composite z-score [2],composite z-score [3],composite z-score [4],composite z-score [5],composite z-score [6],composite z-score [7],z-score [8],composite z-score [9],composite z-score [10],composite z-score [11],z-score [12],z-score [13],z-score [14],composite z-score [15],z-score [16],composite z-score [17],composite z-score [18],composite z-score [19],composite z-score [20]
COCCOC(=O)N1C(=O)[C@@]2(c3ccccc31)[C@H](C(=O)N1CCN(c3ncccn3)CC1)[C@H]1C(=O)O[C@H](c3ccccc3)[C@H](c3ccccc3)N1[C@@H]2c1ccccc1OCCO,-0.287,0.514,0.168,0.7,0.827,0.111,1.13,-1.12 (inactive),0.244,-0.0919,1.49,1.13 (inactive),0.185 (inactive),7.39 (inactive),2.61,1.97 (inactive),-0.0366,1.18,1.07,-0.067
[N-]=[N+]=Nc1ccccc1[C@@H]1OC(c2ccc(OCCCO)cc2)=N[C@]1(Cc1ccccc1)C(=O)NCCN1CCOCC1,-0.0258,2.32,-0.001,0.916,1.21,-0.238,1.33,-0.906 (inactive),1.26,0.24,0.547,-0.312 (inactive),-1.36 (inactive),0.152 (inactive),3.51,0.382 (inactive),0.0787,0.762,1.09,-0.0106
CC(C)(C)N1CC=CC23O[C@@H]4/C=C\CCCOC(=O)C4[C@H]2C(=O)N(CCCO)[C@@H]3C1=O (stereo not given in full),0.164,-0.496,-0.203,-0.147,-0.864,1.07,1.1,0.502 (inactive),-0.582,-0.286,0.477,-1.01 (inactive),0.0214 (inactive),-0.766 (inactive),1.11,-0.282 (inactive),-0.279,-0.877,0.0017,-0.129
CCCNC(=O)[C@@]1(Sc2ccc(C)cc2)CC(=O)N(Cc2ccccc2Cl)[C@@H]1c1ccc(CO)cc1I,0.746,-1.23,-0.127,-0.391,-1.13,1.4,0.895,-1.6 (inactive),0.0493,0.106,0.16,-1.17 (inactive),-3.81 (inactive),1.82 (inactive),2.08,0.545 (inactive),0.328,-1.24,-0.502,-0.267
CCCCC(O)C1C=CC2C(=O)N(c3ccccc3)C(=O)C2N1Nc1ccccc1 (stereo not given),0.436,-0.572,-0.0414,0.43,1.2,1.62,1.12,0.0165 (inactive),0.545,-0.137,0.24,0.102 (inactive),-1.32 (inactive),1.77 (inactive),2.93,-0.193 (inactive),-0.0355,-0.422,0.452,-0.153
[N-]=[N+]=Nc1ccccc1C[C@]1(C(=O)N2CCOCC2)N=C(c2ccc(OCCCO)cc2)O[C@H]1c1ccccc1N=[N+]=[N-],-0.214,1.05,0.119,0.499,1.5,1.68,1.36,-2.32 (inactive),1.53,-0.0237,1.53,-3.46 (inactive),-10.9 (active),2.91 (inactive),3.39,1.2 (inactive),0.166,1.61,1.04,-0.0211
NC(=O)N1C(=O)C2C(C1=O)C1C=C(CCCO)C2C(C2CC2)N1Cc1sc2ccccc2c1Cl (stereo not given),-0.4,1.09,0.0397,1.27,0.481,1.45,1.21,0.906 (inactive),0.115,-0.134,1.56,-0.425 (inactive),-2.48 (inactive),-1.63 (inactive),2.14,0.792 (inactive),0.0819,0.355,1.13,-0.0697
C=C(CCCC)/C(=C/C[C@H](OC(=O)c1ccncc1)c1ccc(OCCO)cc1)c1cnc2ccccc2c1,0.102,1.23,-0.121,0.322,1.12,1.33,1.23,-0.791 (inactive),0.402,-0.124,1.51,0.144 (inactive),-2.06 (inactive),0.199 (inactive),1.26,0.7 (inactive),-0.0306,1.17,1.09,0.0129
O=C(NCc1ccccc1)[C@@H]1c2ccccc2C(=O)N(Cc2cc(C(F)(F)F)cc(C(F)(F)F)c2)[C@H]1c1ccc(CO)cc1,-0.501,1.62,-0.118,0.409,0.685,0.71,1.27,-0.354 (inactive),0.423,0.0505,1.53,0.744 (inactive),-0.077 (inactive),0.296 (inactive),2.55,-1 (inactive),-0.0512,1.37,1.12,0.0453
CC(C)(C)OC(=O)CC[C@@]1(C(=O)NCCN2CCOCC2)N=C(c2ccc(OCCCO)cc2)O[C@@H]1c1ccccc1CN=[N+]=[N-],0.202,0.213,0.0154,0.167,0.422,1.54,0.914,5.92 (inactive),0.157,0.0106,1.09,-0.865 (inactive),0.258 (inactive),-1.3 (inactive),2.96,-1.07 (inactive),-0.0152,0.167,0.461,-0.0479
